Screens from PubChem.
Most compounds without a hit are left out; they make up all but 12% or so of the library.
Pf growth 48h – inhibits P. falciparum growth in the first generation, 48 h. Potency, µM (titrated, usually from 28.7 µM), without a hit: at the top dose activity change, negative = inhibition, actives largely listed as inhibitors. 5.9% of 310,000 active. P. falciparum luciferase growth in erythrocytes, 48 h; further: on the % scale 0 is the no-effect control and ±100 the full control effect
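Compounds are pin-transferred into medium, infected erythrocytes (2% hematocrit, 0.1% parasitemia final) are added, and plates sit one parasite generation at 37 C in 5% CO2. Detection reagent is then added and luminescence measured.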
HCV inhibitor – HCV inhibition; 3.4% of 340,000 active; Huh7.5.1 HCVcc-Cre infection, luciferase reporter, 44 h; AID 651820; Potency, µM (top dose mostly 41.8 µM), for the others: at the highest dose activity change, negative = inhibition, hits mostly inhibitors; further: on the % scale 0 is the no-effect control and ±100 the full control effect
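1,000 cells/well; 4 h culture; + compound; + HCVcc-Cre (~0.5 moi); 44 h; luciferase substrate, RT 15 min; read 15 sec.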
Pf growth 96h – inhibits malaria parasite growth, 96 h; P. falciparum luciferase reporter growth, 96 h; Potency, µM (series often up to 28.7 µM), for inactives: top-dose activity change, negative = inhibition, most hits filed as inhibitors; 6.9% of 320,000 active; further: on the % scale 0 is the no-effect control and ±100 the full control effect
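Erythrocytes infected with luciferase-expressing P. falciparum were dispensed at 2% hematocrit and 0.05% parasitemia (final), then incubated with compounds 96 hours at 37 C in 5% CO2. Luminescence after detection reagent addition reported growth.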
SARS PLpro yeast – SARS-CoV PLP inhibition in yeast; S. cerevisiae expressing SARS-CoV PLpro, growth rescue; Potency, µM (highest dose often 32.9 µM), inactives show at the top dose activity, positive = growth rescue, hits mostly activators; 0.19% of 330,000 active; AID 485353; calls by dose curve; further: 0% is about no effect; nearly all actives have a fitted effect of over 55% in size
AMA1 RON2 block – inhibitors of Plasmodium falciparum AMA1-RON2 interaction; AlphaScreen AMA1-biotinylated RON2 peptide binding; Potency, µM (doses to about 58.2 µM), without a hit: at the top dose activity change, negative = inhibition, actives largely listed as inhibitors; 0.2% of 360,000 active; AID 720542;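 further: 0% = vehicle wells and -100% = peptide control; nearly all actives have a fitted effect of over 45% in size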
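AMA1 (3D7) with his tag at 25 nM final met compounds first, then biotinylated RON2 peptide at 25 nM; detection used donor plus acceptor beads, 10 µg/mL apiece, read by AlphaScreen after 30 min at room temperature.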
NS1 inh – blocks influenza NS1 protein function; Potency, µM (doses to about 46.1 µM), for inactives: at the top dose activity, positive = more growth; 0.4% of 270,000 active; calls by dose curve; further: actives are rising curves; nearly all actives have a fitted effect of over 50% in size
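Read-out: OD600 growth recovery of NS1-expressing budding yeast. Cells grown overnight at 30C in -URA glucose medium, washed, resuspended and diluted 1:100 in 2% galactose assay medium, pH 6.0. Same strain lacking NS1 served as positive control.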
* hit, by the source's call; ? = inconclusive; . = no result shown. Unless noted, the call rests on the fitted dose curve; in most records, active means well fitted curve in the direction sought with a large enough effect; inconclusive means small, poorly fitted or top-dose-only effect, or another doubt; inactive means no such curve, though single readings can be large; an effect the other way counts as inactive or inconclusive. Potency means the concentration at half of the fitted maximal effect.

SMILES	Pf growth 48h	HCV inhibitor	Pf growth 96h	SARS PLpro yeast	AMA1 RON2 block	NS1 inh
Cc1nn(C)cc1[C@@H]1C[C@H]2CN(Cc3cccc(Cl)c3)C(=O)[C@]23CCCN13	?	3%	?	-1%	0%	4%
Cc1cc(C(=O)CSc2nnc(-c3cccnc3)n2-c2ccccc2F)c(C)n1CC1CCCO1 (stereo not drawn)	.	-16%	15µM*	-3%	-7%	12%
Clc1ccc(-c2noc3c2-c2nc(Cc4cccc5ccccc45)sc2CC3)cc1	?	?	?	1%	4%	.
CC1CCCN(C(=O)c2ccc([N+](=O)[O-])o2)C1 (stereo not drawn)	13µM*	-9%	?	-10%	-6%	-34%
O=C(N/N=C/C=C/c1ccc([N+](=O)[O-])cc1)C1COc2ccccc2O1 (stereo not drawn)	11%	-15%	12µM*	-38%	68%	10%
CCN(CC(=O)Nc1ccc(OC)cc1)C(=O)c1ccc(OCc2c(C)noc2C)cc1	.	-20%	.	.	1%	.
COc1ccc(CN(C2CCCC2)S(=O)(=O)c2ccc(-n3cnnn3)cc2)cc1OC	?	?	?	2%	212%	2%
Cc1c(S(=O)(=O)Nc2ccc(Oc3ccccc3)cc2)c(=O)n(C)c(=O)n1C	3%	-13%	-7%	3%	1%	9%
O=c1nc(N2CCCC2)nc(N2CCCC2)[nH]1	?	4%	3%	-2%	-2%	-1%
COc1ccc2cc(CN(CCCN3CCOCC3)Cc3nnnn3C3CCCC3)c(=O)[nH]c2c1	10µM*	-11%	5.2µM*	-3%	53%	-9%
O=C(O)Cc1csc(Nc2cccc(Cl)c2)n1	37%	6%	13µM*	-58%	-6%	0%
Nc1nnn(CC(=O)N/N=C/c2cccc(Cl)c2)n1	13%	10%	32%	-1%	15%	6%
Cc1c2cnn(CC(=O)NCCN3CCOCC3)c(=O)c2c(C)n1Cc1ccccc1F	.	2%	.	.	14%	.
CCN(CC)CCn1c2c(c(SCC(=O)Nc3nccs3)nc1=O)CCCC2	?	-2%	-9%	-2%	-5%	.
COC(=O)c1c(-c2cccnc2)csc1NC(=O)c1ccc2c(c1)OCO2	132%	-20%	?	1%	-10%	11%
Cc1nnc(SCC(=O)Nc2ccc3c(c2)OCO3)o1	7%	-1%	13µM*	-2%	6%	-5%
Cc1oc(-c2cccc3ccccc23)nc1CN1CCN(c2ncnc3ccccc23)CC1	?	10µM*	1%	-1%	-21%	-12%
COCCCNC(=O)c1ccc(N(C)S(=O)(=O)c2ccc(OC)cc2)cc1	7%	19%	2%	1%	-7%	-9%
Cn1c(-c2ccccc2)c(CCO)c2ccccc21	-25%	-25%	-13%	1%	34%	-39%
CCOc1ccccc1C(=O)Nc1ccc(S(=O)(=O)Nc2nccc(C)n2)cc1	-10%	5%	13µM*	-3%	-10%	13%
Cc1ccc(-c2nc(SC(C)C(=O)N3CCOCC3)n[nH]2)cc1 (stereo not drawn)	-4%	15%	?	-1%	-4%	-9%
COc1cc2oc(-c3ccc(O)cc3)cc(=O)c2c(O)c1OC	-1%	?	10µM*	0%	67%	-5%
COc1ccc(-c2cc(-c3nnc(-c4ccncc4)o3)c3ccccc3n2)cc1	?	0%	9.3µM*	1%	-1%	11%
Cc1cc(C(=O)N(NC(=O)C(C)C)c2ccccc2)cs1	-12%	-14%	8.3µM*	3%	2%	.
Cc1cc(C(C)(C)C)cc(CN2CCN(S(=O)(=O)c3cccs3)CC2)c1O	.	.	.	.	13%	.
SMILES	Pf growth 48h	HCV inhibitor	Pf growth 96h	SARS PLpro yeast	AMA1 RON2 block	NS1 inh
Cc1cc(C)cc(N(CC(=O)NC2CCCCC2)C(=O)c2ccc(C)s2)c1	-21%	11µM*	26%	-4%	8%	16%
Cc1cc(NC(=O)CCSc2nc(-c3ccco3)cc(C(F)(F)F)n2)no1	-24%	?	.	-1%	-14%	-1%
Cc1cc(Cl)ccc1NC(=O)CCC(=O)N/N=C/c1cccnc1	6%	7%	?	-3%	-2%	11%
CN1CC=C2C(C#N)=C(N)C(C#N)(C#N)C(CCc3ccccc3)C2C1 (stereo not drawn)	-24%	-3%	7.4µM*	-7%	7%	4%
CCCSc1ccc([C@@H]2[C@@H]3C(=O)N(CC)C(=O)[C@@H]3[C@]3(C(=O)OC)CCCCN23)cc1OC	.	-1%	.	-1%	-6%	.
O=C1CC(N2CCC(O)(c3ccc(Cl)cc3)CC2)C(=O)N1Cc1ccc(N2CCCC2=O)cc1 (stereo not drawn)	9.3µM*	?	.	0%	-13%	-43%
CC(=O)c1cccc(N(C(=O)CNC(=O)c2ccco2)C(C(=O)NCc2ccco2)c2ccccc2)c1 (stereo not drawn)	-1%	?	?	0%	-2%	-5%
Cc1ccc(OCCC(=O)Nc2ccc(F)c(Cl)c2)cc1	7%	-6%	15µM*	27%	28%	0%
COc1cc(OC)c(-c2nc3c[n+](CC(=O)c4ccccc4)ccc3n2C)cc1OC	1.9µM*	17%	?	-1%	9%	17%
CCN(C(=O)c1ccc(S(=O)(=O)N(C)C)cc1)C(C)C(=O)Nc1ccc(C)cc1 (stereo not drawn)	-47%	-19%	?	3%	24%	1%
Cn1c2ccccc2c2nnc(SCC(=O)NCc3ccoc3)nc21	1%	17%	-8%	0%	0%	0%
COc1ccc(-n2c(O)c(/C=N/Nc3nc(C)cc(C)n3)c3ccccc3c2=O)cc1OC	?	2.8µM*	?	3%	124%	.
Cc1ccc(C)c(S(=O)(=O)N2CCN(Cc3ccc(O)c4ncccc34)CC2)c1	-12%	?	4.1µM*	?	30%	.
CCOC(=O)N1CCN(C(=O)CN(Cc2ccc(Cl)cc2)S(=O)(=O)c2ccc(C)cc2)CC1	.	?	1.9µM*	-2%	0%	0%
OC(COCC(F)(F)C(F)(F)C(F)(F)C(F)F)Cn1c2ccc(Cl)cc2c2cc(Cl)ccc21 (stereo not drawn)	1µM*	3.2µM*	0.59µM*	-94%	-14%	-60%
Cc1occc1C(=O)NC1CCCc2ccccc21 (stereo not drawn)	13µM*	20%	6%	-18%	-9%	-64%
CC(C)(C)SCCNC(=O)CN(c1ccc(F)cc1)S(=O)(=O)c1ccccc1	?	-16%	37%	-1%	-6%	3%
Cc1ccc2[nH]c(=O)c(C(c3nnnn3Cc3ccccc3)N3CCc4ccccc43)cc2c1 (stereo not drawn)	.	32µM*	.	6%	-12%	9%
Cn1c(=O)c2cc(S(=O)(=O)NC(C(=O)N3CCCCCC3)c3ccccc3)ccc2n(C)c1=O (stereo not drawn)	.	14%	10µM*	7%	1%	-44%
O=C(CCSc1ccc(Cl)cc1)NC1CCCC1	25%	9%	5.9µM*	-2%	-5%	2%
Cc1cccc(C)c1OCc1cc(C(=O)N2CCC(c3ccncc3)CC2)no1	-1%	7.9µM*	-19%	-13%	-2%	-24%
CCc1ccn2cc(-c3cc(-c4ccccc4)no3)nc2c1	-83%	10µM*	-7%	-4%	-8%	-45%
